# Substitutions are numbered along the chain they refer to.
# Key:
# Assay in all cases: PBM; 200 nM protein, PBS
# Details in all cases: dsDNA, one strand shown
# SHOX [1] = target: SHOX (Homo sapiens, UniProt O15266 103-189)
# ALX4 [2] = target: ALX4 (Homo sapiens, UniProt Q9H161 200-286)
# PAX4 [3] = target: T1, PAX4 (Homo sapiens, UniProt O43316 9-242, R200K)
# T1 sequence: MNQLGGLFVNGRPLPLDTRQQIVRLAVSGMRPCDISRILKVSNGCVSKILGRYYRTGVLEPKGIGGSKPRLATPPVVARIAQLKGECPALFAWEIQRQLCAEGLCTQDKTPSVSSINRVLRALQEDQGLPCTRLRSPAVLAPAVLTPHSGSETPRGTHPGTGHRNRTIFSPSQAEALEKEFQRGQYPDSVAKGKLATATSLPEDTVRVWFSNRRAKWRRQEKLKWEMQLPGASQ
# PAX4 [4] = target: T2, PAX4 (Homo sapiens, UniProt O43316 9-242)
# T2 sequence: T1 sequence with K192R
# ALX4 [5] = target: ALX4 (Homo sapiens, UniProt Q9H161 200-286, Q225E)
# Chain of ALX4 (Homo sapiens, UniProt Q9H161 200-286, Q225E) (Q9H161 200-286 Q225E): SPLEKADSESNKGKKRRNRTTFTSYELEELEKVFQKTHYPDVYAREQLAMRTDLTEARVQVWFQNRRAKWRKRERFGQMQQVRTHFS
# MSX2 [6] = target: MSX2 (Homo sapiens, UniProt P35548 130-214, R199I)
# Chain of MSX2 (Homo sapiens, UniProt P35548 130-214, R199I) (P35548 130-214 R199I): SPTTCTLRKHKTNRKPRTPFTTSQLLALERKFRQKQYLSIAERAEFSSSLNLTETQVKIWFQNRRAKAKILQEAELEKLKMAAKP
# ALX1 [7] = target: ALX1 (Homo sapiens, UniProt Q15699 118-204, L144V)
# Chain of ALX1 (Homo sapiens, UniProt Q15699 118-204, L144V) (Q15699 118-204 L144V): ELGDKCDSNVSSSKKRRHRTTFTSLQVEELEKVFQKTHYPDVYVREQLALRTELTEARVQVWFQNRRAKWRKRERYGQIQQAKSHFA
# ALX3 [8] = target: ALX3 (Homo sapiens, UniProt O95076 139-225, N203Q)
# Chain of ALX3 (Homo sapiens, UniProt O95076 139-225, N203Q) (O95076 139-225 N203Q): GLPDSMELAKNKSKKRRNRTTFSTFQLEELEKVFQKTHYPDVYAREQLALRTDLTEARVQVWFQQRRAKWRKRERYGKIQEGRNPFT
# PAX4 [9] = target: T3, PAX4 (Homo sapiens, UniProt O43316 9-242, R200Q)
# T3 sequence: T1 sequence with K192Q
# SHOX [10] = target: SHOX (Homo sapiens, UniProt O15266 103-189, R173C)
# Chain of SHOX (Homo sapiens, UniProt O15266 103-189, R173C) (O15266 103-189 R173C): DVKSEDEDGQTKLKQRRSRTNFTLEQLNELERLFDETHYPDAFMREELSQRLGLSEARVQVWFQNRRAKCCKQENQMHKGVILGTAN
# ALX1 [11] = target: ALX1 (Homo sapiens, UniProt Q15699 118-204, L144R)
# Chain of ALX1 (Homo sapiens, UniProt Q15699 118-204, L144R) (Q15699 118-204 L144R): as the sequence (Q15699 118-204 L144V) above, with V27R counted along it
# PAX4 [12] = target: T4, PAX4 (Homo sapiens, UniProt O43316 9-242, F177V)
# T4 sequence: T1 sequence with F169V, K192R
# MSX2 [13] = target: MSX2 (Homo sapiens, UniProt P35548 130-214)
# Chain of MSX2 (Homo sapiens, UniProt P35548 130-214) (P35548 130-214): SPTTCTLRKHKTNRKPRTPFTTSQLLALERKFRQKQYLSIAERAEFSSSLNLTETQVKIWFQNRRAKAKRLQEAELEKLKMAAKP
# ALX3 [14] = target: ALX3 (Homo sapiens, UniProt O95076 139-225)
# Chain of ALX3 (Homo sapiens, UniProt O95076 139-225) (O95076 139-225): as the sequence (O95076 139-225 N203Q) above, with Q65N counted along it
# PAX4 [15] = target: T5, PAX4 (Homo sapiens, UniProt O43316 9-242, F177Y)
# T5 sequence: T1 sequence with F169Y, K192R
# PROP1 [16] = target: PROP1 (Homo sapiens, UniProt O75360 56-141)
# Chain of PROP1 (Homo sapiens, UniProt O75360 56-141) (O75360 56-141): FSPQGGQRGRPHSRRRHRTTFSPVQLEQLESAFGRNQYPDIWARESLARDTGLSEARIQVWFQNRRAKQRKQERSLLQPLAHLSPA
# PROP1 [17] = target: PROP1 (Homo sapiens, UniProt O75360 56-141, R99H)
# Chain of PROP1 (Homo sapiens, UniProt O75360 56-141, R99H) (O75360 56-141 R99H): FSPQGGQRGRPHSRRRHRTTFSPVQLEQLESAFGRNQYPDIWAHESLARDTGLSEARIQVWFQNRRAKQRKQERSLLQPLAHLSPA
# ALX3 [18] = target: ALX3 (Homo sapiens, UniProt O95076 139-225, L168Q)
# Chain of ALX3 (Homo sapiens, UniProt O95076 139-225, L168Q) (O95076 139-225 L168Q): as the sequence (O95076 139-225 N203Q) above, with L30Q, Q65N counted along it
# ALX3 [19] = target: ALX3 (Homo sapiens, UniProt O95076 139-225, L168V)
# Chain of ALX3 (Homo sapiens, UniProt O95076 139-225, L168V) (O95076 139-225 L168V): as the sequence (O95076 139-225 N203Q) above, with L30V, Q65N counted along it
# PROP1 [20] = target: PROP1 (Homo sapiens, UniProt O75360 56-141, F88S)
# Chain of PROP1 (Homo sapiens, UniProt O75360 56-141, F88S) (O75360 56-141 F88S): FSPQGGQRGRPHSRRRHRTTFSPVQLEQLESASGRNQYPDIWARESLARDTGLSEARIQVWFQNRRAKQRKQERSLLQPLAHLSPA
# MSX2 [21] = target: MSX2 (Homo sapiens, UniProt P35548 130-214, F161Y)
# Chain of MSX2 (Homo sapiens, UniProt P35548 130-214, F161Y) (P35548 130-214 F161Y): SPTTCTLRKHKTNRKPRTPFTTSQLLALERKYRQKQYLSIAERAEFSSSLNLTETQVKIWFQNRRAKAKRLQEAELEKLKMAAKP
# PAX4 [22] = target: T6, PAX4 (Homo sapiens, UniProt O43316 9-242, R227W)
# T6 sequence: T1 sequence with K192R, R219W
# ALX1 [23] = target: ALX1 (Homo sapiens, UniProt Q15699 118-204)
# Chain of ALX1 (Homo sapiens, UniProt Q15699 118-204) (Q15699 118-204): as the sequence (Q15699 118-204 L144V) above, with V27L counted along it
# ALX3 [24] = target: ALX3 (Homo sapiens, UniProt O95076 139-225, N203S)
# Chain of ALX3 (Homo sapiens, UniProt O95076 139-225, N203S) (O95076 139-225 N203S): as the sequence (O95076 139-225 N203Q) above, with Q65S counted along it
# PRRX1 [25] = target: PRRX1 (Homo sapiens, UniProt P54821 80-166, F113S)
# Chain of PRRX1 (Homo sapiens, UniProt P54821 80-166, F113S) (P54821 80-166 F113S): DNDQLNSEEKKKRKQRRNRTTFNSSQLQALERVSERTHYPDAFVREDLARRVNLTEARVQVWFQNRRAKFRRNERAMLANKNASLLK
# PITX2 = PITX2 (Homo sapiens, UniProt Q99697 72-157)
# PRRX1 [26] = target: PRRX1 (Homo sapiens, UniProt P54821 80-166)
# Chain of PRRX1 (Homo sapiens, UniProt P54821 80-166) (P54821 80-166): as the sequence (P54821 80-166 F113S) above, with S34F counted along it
# HOXA2 [27] = target: HOXA2 (Homo sapiens, UniProt O43364 129-215, R185T)
# Chain of HOXA2 (Homo sapiens, UniProt O43364 129-215, R185T) (O43364 129-215 R185T): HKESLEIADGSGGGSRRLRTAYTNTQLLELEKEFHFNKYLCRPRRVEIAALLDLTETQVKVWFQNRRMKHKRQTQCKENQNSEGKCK
# HOXA2 [28] = target: HOXA2 (Homo sapiens, UniProt O43364 129-215, R185K)
# Chain of HOXA2 (Homo sapiens, UniProt O43364 129-215, R185K) (O43364 129-215 R185K): as the sequence (O43364 129-215 R185T) above, with T57K counted along it
# HOXA2 [29] = target: HOXA2 (Homo sapiens, UniProt O43364 129-215, Y150S)
# Chain of HOXA2 (Homo sapiens, UniProt O43364 129-215, Y150S) (O43364 129-215 Y150S): as the sequence (O43364 129-215 R185T) above, with Y22S, T57R counted along it
# HOXA2 [30] = target: HOXA2 (Homo sapiens, UniProt O43364 129-215)
# Chain of HOXA2 (Homo sapiens, UniProt O43364 129-215) (O43364 129-215): as the sequence (O43364 129-215 R185T) above, with T57R counted along it
# Chain of SHOX (Homo sapiens, UniProt O15266 103-189) (O15266 103-189): as the sequence (O15266 103-189 R173C) above, with C71R counted along it
# Chain of ALX4 (Homo sapiens, UniProt Q9H161 200-286) (Q9H161 200-286): as the sequence (Q9H161 200-286 Q225E) above, with E26Q counted along it
sequence,measurement,setting,value
CAAATTAG,binding signal,SHOX [1],"11.8 upbm affinity estimate (log intensity, higher = more binding, comparable within an allelic series)"
same,binding signal,ALX4 [2],"13.6 upbm affinity estimate (log intensity, higher = more binding, comparable within an allelic series)"
same,binding signal,PAX4 [3],"11.8 upbm affinity estimate (log intensity, higher = more binding, comparable within an allelic series)"
same,binding signal,PAX4 [4],"12.4 upbm affinity estimate (log intensity, higher = more binding, comparable within an allelic series)"
same,binding signal,ALX4 [5],"12.4 upbm affinity estimate (log intensity, higher = more binding, comparable within an allelic series)"
same,binding signal,MSX2 [6],"12.1 upbm affinity estimate (log intensity, higher = more binding, comparable within an allelic series)"
same,binding signal,ALX1 [7],"11.3 upbm affinity estimate (log intensity, higher = more binding, comparable within an allelic series)"
same,binding signal,ALX3 [8],"8.31 upbm affinity estimate (log intensity, higher = more binding, comparable within an allelic series)"
same,binding signal,PAX4 [9],"12.3 upbm affinity estimate (log intensity, higher = more binding, comparable within an allelic series)"
same,binding signal,SHOX [10],"9.26 upbm affinity estimate (log intensity, higher = more binding, comparable within an allelic series)"
same,binding signal,ALX1 [11],"10.9 upbm affinity estimate (log intensity, higher = more binding, comparable within an allelic series)"
same,binding signal,PAX4 [12],"10.4 upbm affinity estimate (log intensity, higher = more binding, comparable within an allelic series)"
same,binding signal,MSX2 [13],"13.3 upbm affinity estimate (log intensity, higher = more binding, comparable within an allelic series)"
same,binding signal,ALX3 [14],"12.2 upbm affinity estimate (log intensity, higher = more binding, comparable within an allelic series)"
same,binding signal,PAX4 [15],"11 upbm affinity estimate (log intensity, higher = more binding, comparable within an allelic series)"
same,binding signal,PROP1 [16],"11.1 upbm affinity estimate (log intensity, higher = more binding, comparable within an allelic series)"
same,binding signal,PROP1 [17],"10.7 upbm affinity estimate (log intensity, higher = more binding, comparable within an allelic series)"
same,binding signal,ALX3 [18],"10.1 upbm affinity estimate (log intensity, higher = more binding, comparable within an allelic series)"
same,binding signal,ALX3 [19],"9.51 upbm affinity estimate (log intensity, higher = more binding, comparable within an allelic series)"
same,binding signal,PROP1 [20],"7.47 upbm affinity estimate (log intensity, higher = more binding, comparable within an allelic series)"
same,binding signal,MSX2 [21],"12.9 upbm affinity estimate (log intensity, higher = more binding, comparable within an allelic series)"
same,binding signal,PAX4 [22],"11 upbm affinity estimate (log intensity, higher = more binding, comparable within an allelic series)"
same,binding signal,ALX1 [23],"12.1 upbm affinity estimate (log intensity, higher = more binding, comparable within an allelic series)"
same,binding signal,ALX3 [24],"8.39 upbm affinity estimate (log intensity, higher = more binding, comparable within an allelic series)"
CCCGGCAC,binding signal,SHOX [1],"7.01 upbm affinity estimate (log intensity, higher = more binding, comparable within an allelic series)"
same,binding signal,PRRX1 [25],"9.16 upbm affinity estimate (log intensity, higher = more binding, comparable within an allelic series)"
same,binding signal,PITX2,"7.81 upbm affinity estimate (log intensity, higher = more binding, comparable within an allelic series)"
same,binding signal,SHOX [10],"7.19 upbm affinity estimate (log intensity, higher = more binding, comparable within an allelic series)"
same,binding signal,PRRX1 [26],"9.19 upbm affinity estimate (log intensity, higher = more binding, comparable within an allelic series)"
CGCCGGCG,binding signal,SHOX [1],"7.07 upbm affinity estimate (log intensity, higher = more binding, comparable within an allelic series)"
same,binding signal,HOXA2 [27],"7.18 upbm affinity estimate (log intensity, higher = more binding, comparable within an allelic series)"
same,binding signal,ALX3 [8],"7.92 upbm affinity estimate (log intensity, higher = more binding, comparable within an allelic series)"
same,binding signal,SHOX [10],"7.15 upbm affinity estimate (log intensity, higher = more binding, comparable within an allelic series)"
same,binding signal,HOXA2 [28],"10.2 upbm affinity estimate (log intensity, higher = more binding, comparable within an allelic series)"
same,binding signal,ALX3 [14],"7.79 upbm affinity estimate (log intensity, higher = more binding, comparable within an allelic series)"
same,binding signal,ALX3 [18],"7.73 upbm affinity estimate (log intensity, higher = more binding, comparable within an allelic series)"
same,binding signal,ALX3 [19],"7.68 upbm affinity estimate (log intensity, higher = more binding, comparable within an allelic series)"
same,binding signal,HOXA2 [29],"10.3 upbm affinity estimate (log intensity, higher = more binding, comparable within an allelic series)"
same,binding signal,ALX3 [24],"8.03 upbm affinity estimate (log intensity, higher = more binding, comparable within an allelic series)"
same,binding signal,HOXA2 [30],"7.22 upbm affinity estimate (log intensity, higher = more binding, comparable within an allelic series)"
